Source: ChEMBL document CHEMBL1961873, “Compounds: GSK PKIS; Assays: Nanosyn kinase panel” (2012)

Target: Tyrosine-protein kinase JAK2 (Homo sapiens) (UniProt O60674)
Settings: at 0.1 µM
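Note: mean percent inhibition of JAK2 activity, from the GSK PKIS kinase panel screen.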

Tyrosine-protein kinase JAK2 (Homo sapiens), sequence (O60674 whole entry): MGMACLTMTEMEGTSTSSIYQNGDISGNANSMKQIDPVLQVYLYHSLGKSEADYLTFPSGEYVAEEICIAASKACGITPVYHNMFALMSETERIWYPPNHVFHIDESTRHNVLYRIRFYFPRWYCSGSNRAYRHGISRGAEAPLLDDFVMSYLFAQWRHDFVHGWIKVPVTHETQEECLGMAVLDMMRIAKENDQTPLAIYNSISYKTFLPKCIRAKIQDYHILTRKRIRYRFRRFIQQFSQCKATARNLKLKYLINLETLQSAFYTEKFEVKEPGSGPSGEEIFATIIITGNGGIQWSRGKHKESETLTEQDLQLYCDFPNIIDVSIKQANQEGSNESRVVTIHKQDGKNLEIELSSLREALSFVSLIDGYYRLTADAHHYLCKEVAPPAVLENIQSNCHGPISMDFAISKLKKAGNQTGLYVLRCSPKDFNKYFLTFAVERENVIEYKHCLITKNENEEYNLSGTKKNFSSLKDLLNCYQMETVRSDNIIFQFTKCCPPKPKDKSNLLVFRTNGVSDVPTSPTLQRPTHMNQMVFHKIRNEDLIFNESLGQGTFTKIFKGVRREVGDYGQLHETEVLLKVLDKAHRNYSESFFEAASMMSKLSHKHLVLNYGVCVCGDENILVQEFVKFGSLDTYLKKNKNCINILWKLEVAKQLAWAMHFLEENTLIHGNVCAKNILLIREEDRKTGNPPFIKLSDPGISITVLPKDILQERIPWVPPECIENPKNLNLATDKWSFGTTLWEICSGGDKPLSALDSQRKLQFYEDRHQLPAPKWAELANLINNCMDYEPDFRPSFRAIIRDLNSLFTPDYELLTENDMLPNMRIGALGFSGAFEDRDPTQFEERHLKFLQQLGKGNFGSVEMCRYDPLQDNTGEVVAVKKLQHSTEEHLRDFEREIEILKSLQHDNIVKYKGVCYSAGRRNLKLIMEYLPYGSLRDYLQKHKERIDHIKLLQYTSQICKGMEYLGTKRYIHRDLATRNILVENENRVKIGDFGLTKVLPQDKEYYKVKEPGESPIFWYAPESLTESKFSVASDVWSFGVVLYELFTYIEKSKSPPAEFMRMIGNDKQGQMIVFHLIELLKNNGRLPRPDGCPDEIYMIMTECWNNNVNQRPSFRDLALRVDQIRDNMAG

Structure (SMILES)	inhibition [%]
COc1ccc(-c2cc(-c3c[nH]nc3-c3ccccn3)ccn2)cc1	1.59
CCCN(CCS(C)(=O)=O)Cc1ccc(-c2ccc3ncnc(Nc4ccc(OCc5cccc(F)c5)c(Cl)c4)c3c2)o1	0.69
FC(F)(F)c1cccc(-c2nn3ncccc3c2-c2ccnc(Nc3ccc4c(c3)OCCO4)n2)c1	0.96
CCNC(=O)O[C@H]1CN[C@H](C#Cc2cc3ncnc(Nc4ccc(OCc5cccc(F)c5)c(Cl)c4)c3s2)C1	3.47
COC(=O)Nc1nc2ccc(S(=O)(=O)c3ccc(NC(=O)Nc4cc(C(F)(F)F)ccc4F)cc3)cc2[nH]1	1.28
CC(=O)Nc1cccc(C#Cc2cncnc2Nc2ccc(OCc3cccc(F)c3)c(Cl)c2)c1	4.37
CCOc1ccc2c(-c3ccnc(Nc4cccc(C(F)(F)F)c4)n3)cnn2n1	0.91
CC(=O)NCc1cccc(C#Cc2cncnc2Nc2ccc(OCc3cccc(F)c3)c(Cl)c2)c1	-0.2
Cc1cccc2c1NC(=O)/C2=N\Nc1ccc(S(N)(=O)=O)cc1	2.04
COc1ccc(-c2nn3ncccc3c2-c2ccnc(Nc3ccc4c(c3)OCCO4)n2)cc1	-0.19
Fc1ccc(-c2cc(-c3c[nH]nc3-c3ccccn3)ccn2)cc1	1
CCN(CC)S(=O)(=O)c1ccc(OC)c(Nc2ncc(-c3ccccc3)o2)c1	0.36
COc1cccc(-c2c[nH]c3c(N/N=C/c4ccncc4)ncnc23)c1	1.76
c1ccc(-c2nc3n(c2-c2ccc4c(c2)OCO4)CCC3)nc1	1.27
COc1cccc(-n2ncc3c(N/N=C/c4ccc(F)cc4)ncnc32)c1	1.38
Nc1ncc(-c2cccc(S(N)(=O)=O)c2)c2scc(-c3ccc(F)c(Cl)c3)c12	0.29
Cc1ccc2c(-c3ccnc(Nc4ccccc4)n3)c(-c3ccc(F)cc3)nn2n1	1.55

Structure (SMILES)	inhibition [%]
CS(=O)(=O)CCNCc1ccc(-c2ccc3ncnc(Nc4ccc(OCc5ccccc5)c(C(F)(F)F)c4)c3c2)o1	1.86
NC(=O)c1sc(-n2cnc3ccc(C(F)(F)F)cc32)cc1OCc1ccccc1Br	1.84
CCn1c(-c2nonc2N)nc2ccccc21	1.96
NS(=O)(=O)c1ccc(Nc2ncc(-c3ccccc3)o2)cc1	0.87
COc1ccc2[nH]c3c4[nH]c5ccc(OC)cc5c4c4c(c3c2c1)C(=O)NC4=O	-0.61
Nc1nc(-c2ccc(F)cc2)c(-c2ccc3ncccc3n2)s1	2.05
COc1ccc(CNC(=O)c2ccc(-c3cc(-c4nnc(C)o4)ccc3C)cc2)cc1	1.15
O=C(O[C@H]1CN[C@H](C#Cc2cc3ncnc(Nc4ccc(Cc5ccccc5)cc4)c3s2)C1)N1CCOCC1	-0.09
N#Cc1c(NC(=O)CN2CCOCC2)sc2c1CCCC2	2.3
Cc1cccc(Nc2ncc(-c3ccccc3)o2)c1	2
O=C(Nc1n[nH]c2cc(-c3ccc(F)cc3)ccc12)C1CC1	1.12
COC(=O)c1sc(-n2cnc3cc(OC)c(OC)cc32)cc1OCc1ccccc1C(F)(F)F	0.91
Cc1ccc(O)cc1Nc1ccnc2cc(-c3ccccn3)ccc12	2.62
CCc1nn2ncccc2c1-c1ccnc(NC2CC2)n1	0.9
CCn1cc(-c2ccnc3[nH]ccc23)c(-c2cccc(NC(=O)Nc3ccc(OCc4ccccc4)cc3)c2)n1	-0.01
COc1cc2c(cc1Nc1nc(Nc3ccsc3C(N)=O)c3cc[nH]c3n1)N(C(=O)CN(C)C)CCC2(C)C	0.97
